{"source": "PubChem BioAssay AID504546", "about": "(Broad Institute, 2011)", "note": "Records with an inconclusive call do not appear. Calls of active or inactive are those of the source.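 How the source made its calls: active means every repeat run fits a falling-signal curve with half-maximal potency within ten times top tested dose; inconclusive means runs disagree, or flat moderate drop, or poor fit; inactive means every run inactive, including signal moving upward.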"}
{"assay": "inhibition of ADP-Glo detection reagents, dose response, artefact control for CDK5 inhibitor project, biochemical, luminescence, cherry-picked samples, set 2 (AID 504546);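 further: 0% = DMSO wells and -100% = wells lacking ADP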", "details": "ADP-Glo detection reagent counter screen, 5 uM ADP; series mostly up to 30 µM; activity change, negative = inhibition: at the top concentration"}
{"smiles": "CN(C)N1C(N)=C(C#N)C(c2cccs2)C2=C1CCCC2=O", "note": "(stereo unspecified)", "activity change, negative = inhibition": "8.74% (inactive)"}
{"smiles": "CC(C)[C@H](CO)Nc1nc(NCc2ccc(S(N)(=O)=O)cc2)c2ncn(C(C)C)c2n1", "activity change, negative = inhibition": "0.978% (inactive)"}
{"smiles": "OCCCNc1cc(-c2ccnc(Nc3cccc(Cl)c3)n2)ccn1", "activity change, negative = inhibition": "4.16% (inactive)"}
{"smiles": "Cc1[nH][nH]c(=O)c1C(c1ccccc1[N+](=O)[O-])C(C#N)C#N", "note": "(stereo unspecified)", "activity change, negative = inhibition": "-5.72% (inactive)"}
{"smiles": "NC(=O)N/N=C/c1c(O)ccc2oc3c(c12)CCCC3", "activity change, negative = inhibition": "-5.29% (inactive)"}
{"smiles": "Cc1nn(-c2nc3ccccc3[nH]2)c(=O)c2ccccc12", "activity change, negative = inhibition": "-5.25% (inactive)"}
{"smiles": "CCC(C)(C)C1CCc2[nH]nc(C(=O)NCCN3CCOCC3)c2C1", "note": "(stereo unspecified)", "activity change, negative = inhibition": "-8.52% (inactive)"}
{"smiles": "COc1ccc2ccc3ccc(OC)c(OC(C)=O)c3c2c1", "activity change, negative = inhibition": "4.29% (inactive)"}
{"smiles": "Oc1ccc(/C=N/Nc2nccnc2Cl)c(O)c1", "activity change, negative = inhibition": "-6.66% (inactive)"}
{"smiles": "Oc1ccc(/C=N/Nc2ccc(C(F)(F)F)cn2)cc1", "activity change, negative = inhibition": "-9.1% (inactive)"}
{"smiles": "Clc1ccc(N/N=C/c2ccncc2)cc1Cl", "activity change, negative = inhibition": "-12.5% (inactive)"}
{"smiles": "Cc1ccc2[nH]c(C(F)(F)F)cc(=O)c2c1", "activity change, negative = inhibition": "14.9% (inactive)"}
{"smiles": "CCOc1cc(C(=O)N2CCN(c3ccccn3)CC2)cc(OCC)c1OCC", "activity change, negative = inhibition": "5.42% (inactive)"}
{"smiles": "CC1(C)Cc2c(ccc3ccccc23)C(=O)N1", "activity change, negative = inhibition": "-9.95% (inactive)"}
{"smiles": "CC(C)n1cnc2c(NCc3ccccc3)nc(NCc3ccccc3)nc21", "activity change, negative = inhibition": "20.6% (inactive)"}
{"smiles": "Cc1[nH]nc2c1-c1nc3ccccc3nc1C(C)(C)C2", "activity change, negative = inhibition": "7.67% (inactive)"}
{"smiles": "Cc1nc(Nc2ccccc2)sc1C(=O)c1ccccc1", "activity change, negative = inhibition": "1.1% (inactive)"}
{"smiles": "NC1=NC(=O)/C(=C/c2ccc(-c3ccc(S(N)(=O)=O)cc3)o2)S1", "activity change, negative = inhibition": "13.8% (inactive)"}
{"smiles": "CC(C)[C@H](CO)N(Cc1cccc(F)c1)c1nc(Nc2cccc(Cl)c2)c2ncn(C(C)C)c2n1", "activity change, negative = inhibition": "0.324% (inactive)"}
{"smiles": "O=C(O)c1ccc(/C=N\\Nc2ccccn2)cc1", "activity change, negative = inhibition": "-6.4% (inactive)"}
{"smiles": "Oc1ccc(/C=N/Nc2ccc(C(F)(F)F)cn2)c(O)c1", "activity change, negative = inhibition": "20.8% (inactive)"}
{"smiles": "Nc1ccc(-c2cnc(N)c(C(=O)c3cccnc3)n2)cn1", "activity change, negative = inhibition": "-4.42% (inactive)"}
{"smiles": "N#Cc1c(N)n(C2OC(CO)C(O)C2O)c2ncnc(N)c12", "note": "(stereo unspecified)", "activity change, negative = inhibition": "7.26% (inactive)"}
{"smiles": "CCNc1nc(N)nc(-c2cc(Cl)ccc2O)n1", "activity change, negative = inhibition": "-11.2% (inactive)"}
{"smiles": "S=C(c1ccc(OCc2ccccc2)cc1)N1CCCC1", "activity change, negative = inhibition": "1.64% (inactive)"}
{"smiles": "Cc1ccc(Nc2nc(NCCO)nc3c2cnn3C)cc1Cl", "activity change, negative = inhibition": "-8.75% (inactive)"}
{"smiles": "CC(C)n1cnc2c(Nc3ccc(C(=O)O)cc3)nc(Cl)nc21", "activity change, negative = inhibition": "5.34% (inactive)"}
{"smiles": "CC(C)[C@H](CO)Nc1nc(Nc2ccc(Cl)c(C(=O)O)c2)c2ncn(C(C)C)c2n1", "activity change, negative = inhibition": "3.05% (inactive)"}
{"smiles": "CC(C)C[C@H](CO)Nc1nc(N(C)c2cccc(Cl)c2)c2ncn(C(C)C)c2n1", "activity change, negative = inhibition": "14.8% (inactive)"}
{"smiles": "CN1CCN(C(=O)c2ccc3c(c2)NC(=O)/C(=C/c2ccccc2)S3)CC1", "activity change, negative = inhibition": "16.2% (inactive)"}
{"smiles": "CCN1C(=O)/C(=C2/Sc3ccc(OC)cc3N2C)SC1=Nc1cccc(O)c1", "activity change, negative = inhibition": "11.8% (inactive)"}
{"smiles": "CCCc1cc(-c2[nH]ncc2-c2ccc(C(=O)OCC)o2)c(O)cc1O", "activity change, negative = inhibition": "3.88% (inactive)"}
{"smiles": "CC(C)(C)N=Cc1c(O)ccc2oc3c(c12)CCCC3", "activity change, negative = inhibition": "2.31% (inactive)"}
{"smiles": "COc1ccc(Nc2nccc(-c3ccc([N+](=O)[O-])cc3)n2)cc1", "activity change, negative = inhibition": "-11.6% (inactive)"}
{"smiles": "COc1cccc(OC)c1C(=O)N1CCN(c2ccccn2)CC1", "activity change, negative = inhibition": "11.9% (inactive)"}
{"smiles": "CCCn1c(NC(=O)c2cccc(S(=O)(=O)N3CCCC3)c2)nc2ccccc21", "activity change, negative = inhibition": "13.4% (inactive)"}
